# Results reported in publication PMC5540273 (PLoS ONE, 2017).
# Read-outs that look alike come from different tables or passages of the source.
# Experiments:
# FYN = conditions: concentration: 1 μM, replicates: in singlicate; n = 1
# GAK = conditions: concentration: 1 μM, replicates: in singlicate; n = 1
# GCN2(Kin.Dom.2,S808G) = tested on: T1, GCN2(Kin.Dom.2,S808G); conditions: concentration: 1 μM, replicates: in singlicate; n = 1
# T1 construct: gene EIF2AK4
# GRK1 = conditions: concentration: 1 μM, replicates: in singlicate; n = 1
# GRK2 = tested on: T2, GRK2; conditions: concentration: 1 μM, replicates: in singlicate; n = 1
# T2 construct: gene ADRBK1
# GRK3 = tested on: T3, GRK3; conditions: concentration: 1 μM, replicates: in singlicate; n = 1
# T3 construct: gene ADRBK2
# GRK4 = conditions: concentration: 1 μM, replicates: in singlicate; n = 1
# GRK7 = conditions: concentration: 1 μM, replicates: in singlicate; n = 1
# GSK3A = conditions: concentration: 1 μM, replicates: in singlicate; n = 1
# GSK3B = conditions: n = 1
# HASPIN = tested on: T4, HASPIN; conditions: concentration: 1 μM, replicates: in singlicate; n = 1
# T4 construct: gene GSG2
# HCK = conditions: concentration: 1 μM, replicates: in singlicate; n = 1
# HIPK1 = conditions: concentration: 1 μM, replicates: in singlicate; n = 1
# HIPK2 = conditions: concentration: 1 μM, replicates: in singlicate; n = 1
# HIPK3 = conditions: concentration: 1 μM, replicates: in singlicate; n = 1
# HIPK4 = conditions: concentration: 1 μM, replicates: in singlicate; n = 1
# HPK1 = conditions: concentration: 1 μM, replicates: in singlicate; n = 1
# HUNK = conditions: concentration: 1 μM, replicates: in singlicate; n = 1
# ICK = conditions: concentration: 1 μM, replicates: in singlicate; n = 1
# IGF1R = conditions: concentration: 1 μM, replicates: in singlicate; n = 1
# [1] = concentration: 1 μM, replicates: in singlicate
# 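Also: KINOMEscan kinase panel screen.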
smiles,measurement,setting,value
COc1cccc(-c2nc(-c3ccccc3)[nH]c2-c2ccncc2)c1 [SB-610250],%Inh,FYN,24%
same,%Inh,GAK,72%
same,%Inh,"GCN2(Kin.Dom.2,S808G)",1%
same,%Inh,GRK1,0%
same,%Inh,GRK2,0%
same,%Inh,GRK3,49%
same,%Inh,GRK4,0%
same,%Inh,GRK7,0%
same,%Inh,GSK3A,0%
same,%Inh,GSK3B; [1],19%
same,%Inh,HASPIN,66%
same,%Inh,HCK,0%
same,%Inh,HIPK1,0%
same,%Inh,HIPK2,0%
same,%Inh,HIPK3,15%
same,%Inh,HIPK4,7%
same,%Inh,HPK1,43%
same,%Inh,HUNK,31%
same,%Inh,ICK,3%
same,%Inh,IGF1R,16%
Nc1cccc(-c2ccc3c(N)n[nH]c3c2)c1 [GSK2193613],%Inh,FYN,13%
same,%Inh,GAK,44%
same,%Inh,"GCN2(Kin.Dom.2,S808G)",0%
same,%Inh,GRK1,0%
same,%Inh,GRK2,0%
same,%Inh,GRK3,55%
same,%Inh,GRK4,9%
same,%Inh,GRK7,0%
same,%Inh,GSK3A,0%
same,%Inh,GSK3B; [1],96.2%
same,%Inh,HASPIN,90.5%
same,%Inh,HCK,0%
same,%Inh,HIPK1,0%
same,%Inh,HIPK2,0%
same,%Inh,HIPK3,100%
same,%Inh,HIPK4,0%
same,%Inh,HPK1,48%
same,%Inh,HUNK,23%
same,%Inh,ICK,0%
same,%Inh,IGF1R,8%
Nc1ncc(-c2cn[nH]c2)c2scc(-c3ccc4c(c3)CCN4C(=O)Cc3ccccc3)c12 [GSK2593067],%Inh,FYN,65%
same,%Inh,GAK,32%
same,%Inh,"GCN2(Kin.Dom.2,S808G)",97.8%
same,%Inh,GRK1,10%
same,%Inh,GRK2,0%
same,%Inh,GRK3,0%
same,%Inh,GRK4,0%
same,%Inh,GRK7,0%
same,%Inh,GSK3A,2%
same,%Inh,GSK3B; [1],11%
same,%Inh,HASPIN,0%
same,%Inh,HCK,92.6%
same,%Inh,HIPK1,0%
same,%Inh,HIPK2,1%
same,%Inh,HIPK3,4%
same,%Inh,HIPK4,0%
same,%Inh,HPK1,94%
same,%Inh,HUNK,0%
same,%Inh,ICK,0%
same,%Inh,IGF1R,4%
CC(C)c1nc(-c2ccc(F)c(NS(=O)(=O)c3c(F)cccc3F)c2)c(-c2ccnc(Nc3ccc(N4CCOCC4)nc3)n2)s1 [GSK1804250],%Inh,FYN,95.9%
same,%Inh,GAK,92.1%
same,%Inh,"GCN2(Kin.Dom.2,S808G)",100%
same,%Inh,GRK1,0%
same,%Inh,GRK2,6%
same,%Inh,GRK3,7%
same,%Inh,GRK4,9%
same,%Inh,GRK7,0%
same,%Inh,GSK3A,40%
same,%Inh,GSK3B; [1],23%
same,%Inh,HASPIN,18%
same,%Inh,HCK,98.4%
same,%Inh,HIPK1,17%
same,%Inh,HIPK2,0%
same,%Inh,HIPK3,30%
same,%Inh,HIPK4,72%
same,%Inh,HPK1,56%
same,%Inh,HUNK,7%
same,%Inh,ICK,0%
same,%Inh,IGF1R,8%
COc1cccc(CC(=O)N2CCc3cc(-c4cn(C)c5ncnc(N)c45)ccc32)c1 [GSK2608899],%Inh,FYN,9%
same,%Inh,GAK,31%
same,%Inh,"GCN2(Kin.Dom.2,S808G)",70%
same,%Inh,GRK1,0%
same,%Inh,GRK2,0%
same,%Inh,GRK3,0%
same,%Inh,GRK4,9%
same,%Inh,GRK7,0%
same,%Inh,GSK3A,0%
same,%Inh,GSK3B; [1],15%
same,%Inh,HASPIN,0%
same,%Inh,HCK,0%
same,%Inh,HIPK1,0%
same,%Inh,HIPK2,0%
same,%Inh,HIPK3,22%
same,%Inh,HIPK4,56%
same,%Inh,HPK1,55%
same,%Inh,HUNK,3%
same,%Inh,ICK,6%
same,%Inh,IGF1R,17%
COC(=O)Nc1nc2ccc(Oc3ccc(CC(=O)Nc4cc(C(F)(F)F)ccc4F)cc3)cc2[nH]1 [GW680903],%Inh,FYN,37%
same,%Inh,GAK,0%
same,%Inh,"GCN2(Kin.Dom.2,S808G)",2%
same,%Inh,GRK1,0%
same,%Inh,GRK2,0%
same,%Inh,GRK3,66%
same,%Inh,GRK4,0%
same,%Inh,GRK7,0%
same,%Inh,GSK3A,5%
same,%Inh,GSK3B; [1],0%
same,%Inh,HASPIN,0%
same,%Inh,HCK,0%
same,%Inh,HIPK1,0%
same,%Inh,HIPK2,0%
same,%Inh,HIPK3,0%
same,%Inh,HIPK4,0%
same,%Inh,HPK1,60%
same,%Inh,HUNK,15%
same,%Inh,ICK,0%
same,%Inh,IGF1R,0%
c1ccc(Oc2ccc(Nc3ccnc4cc(-c5ccc(CN6CCCCC6)o5)ccc34)cc2)nc1 [GW567143],%Inh,FYN,74%
same,%Inh,GAK,79%
same,%Inh,"GCN2(Kin.Dom.2,S808G)",24%
same,%Inh,GRK1,0%
same,%Inh,GRK2,0%
same,%Inh,GRK3,8%
same,%Inh,GRK4,0%
same,%Inh,GRK7,0%
same,%Inh,GSK3A,4%
same,%Inh,GSK3B; [1],8%
same,%Inh,HASPIN,6%
same,%Inh,HCK,79%
same,%Inh,HIPK1,0%
same,%Inh,HIPK2,0%
same,%Inh,HIPK3,8%
same,%Inh,HIPK4,0%
same,%Inh,HPK1,20%
same,%Inh,HUNK,0%
same,%Inh,ICK,0%
same,%Inh,IGF1R,15%
COc1cccc(C2=C(Nc3cccc(O)c3)C(=O)NC2=O)c1 [SB-390771],%Inh,FYN,0%
same,%Inh,GAK,0%
same,%Inh,"GCN2(Kin.Dom.2,S808G)",0%
same,%Inh,GRK1,4%
same,%Inh,GRK2,0%
same,%Inh,GRK3,31%
same,%Inh,GRK4,0%
same,%Inh,GRK7,100%
same,%Inh,GSK3A,0%
same,%Inh,GSK3B; 1 µM,13%
same,%Inh,HASPIN,4%
same,%Inh,HCK,0%
same,%Inh,HIPK1,0%
same,%Inh,HIPK2,0%
same,%Inh,HIPK3,29%
same,%Inh,HIPK4,0%
same,%Inh,HPK1,51%
same,%Inh,HUNK,0%
same,%Inh,ICK,3%
same,%Inh,IGF1R,19%
CCn1c(-c2nonc2N)nc2c(-c3ccccc3)ncc(OCCCN)c21.O=C(O)C(F)(F)F.O=C(O)C(F)(F)F [GSK260205],%Inh,FYN,0%
same,%Inh,GAK,83%
same,%Inh,"GCN2(Kin.Dom.2,S808G)",0%
same,%Inh,GRK1,0%
same,%Inh,GRK2,0%
same,%Inh,GRK3,63%
same,%Inh,GRK4,0%
same,%Inh,GRK7,0%
same,%Inh,GSK3A,15%
same,%Inh,GSK3B; [1],17%
same,%Inh,HASPIN,9%
same,%Inh,HCK,0%
same,%Inh,HIPK1,0%
same,%Inh,HIPK2,0%
same,%Inh,HIPK3,38%
same,%Inh,HIPK4,0%
same,%Inh,HPK1,0%
same,%Inh,HUNK,0%
same,%Inh,ICK,10%
same,%Inh,IGF1R,0%
Cl.Cl.NCC(NC(=O)c1cc(-c2cccnc2)c(-c2ccnc3[nH]ccc23)s1)c1ccccc1 (centres unmarked) [GSK1323434],%Inh,FYN,6%
same,%Inh,GAK,88%
same,%Inh,"GCN2(Kin.Dom.2,S808G)",0%
same,%Inh,GRK1,0%
same,%Inh,GRK2,8%
same,%Inh,GRK3,39%
same,%Inh,GRK4,4%
same,%Inh,GRK7,21%
same,%Inh,GSK3A,34%
same,%Inh,GSK3B; [1],22%
same,%Inh,HASPIN,96.4%
same,%Inh,HCK,0%
same,%Inh,HIPK1,69%
same,%Inh,HIPK2,67%
same,%Inh,HIPK3,86%
same,%Inh,HIPK4,64%
same,%Inh,HPK1,59%
same,%Inh,HUNK,0%
same,%Inh,ICK,4%
same,%Inh,IGF1R,0%
